{"source": "PubChem BioAssay (NCATS)", "note": "Inconclusive results are not listed. Values without a mark were called inactive. The call rests on the fitted dose curve; in most records, active means well fitted cell-killing curve with a large enough effect; inconclusive means small, poorly fitted or top-dose-only effect, or effect the other way; inactive means flat fitted curve, though single readings scatter.", "data": [{"system": "C33A", "test": "Primary qHTS to identify gynecologic anti-cancer compounds using libraries of approved drugs and bioactive compounds (AID 1345084); further: on the % scale 0 is the no-effect control and ±100 the full control effect; nearly all actives have a fitted effect of over 55% in size", "details": "Gynecologic cancer cell panel viability, ATPlite luminescence, 48 h; series mostly up to 57.5 µM; activity change, negative = cytotoxicity: at the top concentration", "how_it_was_run": "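Cells, 1,000 per well, were allowed to settle for 16 h at 37 C before compound addition. Five concentrations were tested for 48 h, and viability was read by ATPlite luminescence after 15 min at room temperature.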", "values": [{"molecule": "C=C1CC23CC1(O)CCC2C1=CC2OC(=O)C(C)(C2O)C1C3C(=O)O", "note": "(stereo not given)", "activity change, negative = cytotoxicity": "4.01% [at 38.5 µM]"}, {"molecule": "CC(C)(O)c1ccc2c(c1)C(=O)CC1[C@](C)(CO)CCC[C@]21C", "note": "(stereo not given in full)", "activity change, negative = cytotoxicity": "-0.12% [at 38.5 µM]"}, {"molecule": "CN1CCC(c2c[nH]c3ccc(NC(=O)c4ccc(F)cc4)cc23)CC1", "activity change, negative = cytotoxicity": "8.51%"}, {"molecule": "C[C@@H]1CC[C@]2(C(=O)O)CC[C@]3(C)C(=CCC4[C@]5(C)C(CC[C@]43C)C(C)(C)[C@@H](O)[C@H](O)[C@@H]5O)C2[C@]1(C)O", "note": "(stereo not given in full)", "activity change, negative = cytotoxicity": "9.43% [at 25.3 µM]"}, {"molecule": "CC[C@H]1OC(=O)[C@H](C)[C@@H](OC2C[C@@](C)(OC)[C@@H](O)[C@H](C)O2)[C@H](C)[C@@H](OC2O[C@H](C)C[C@H](NC)[C@H]2O)[C@](C)(O)C[C@@H](C)CN(C)[C@H](C)[C@@H](O)[C@]1(C)O", "note": "(stereo not given in full)", "activity change, negative = cytotoxicity": "13.9%"}, {"molecule": "COc1ccc(C2=CC(=O)OC2Cc2ccc(O)cc2)c(O)c1", "note": "(stereo not given)", "activity change, negative = cytotoxicity": "1.07% [at 38.5 µM]"}, {"molecule": "Cn1ccnc1CCOC(c1cc2nccc(C(=O)O)c2[nH]1)c1ccccc1Cl", "note": "(stereo not given)", "activity change, negative = cytotoxicity": "11.4%"}, {"molecule": "CC1=C(C)C(=O)OC(C(C)C2C(O)CC3C4C5OC5C5(O)CC(OC6OC(CO)C(O)C(O)C6O)CC(O)C5(C)C4CCC32C)C1", "note": "(stereo not given)", "activity change, negative = cytotoxicity": "-4.97% [at 25.3 µM]"}, {"molecule": "O=C(O)C[C@@H](NC(=O)c1cc(-c2ccc(-c3ccncc3)cc2)cs1)c1ccccc1", "activity change, negative = cytotoxicity": "-1.07%"}, {"molecule": "CC1(C)CC2C3=CCC4C5(C)CCC(OC6OC(C(=O)O)C(O)C(O)C6OC6OC(CO)C(O)C(O)C6OC6OC(CO)C(O)C(O)C6O)C(C)(CO)C5CCC4(C)C3(C)CCC2(C)C(OC2OCC(O)C(OC3OC(CO)C(O)C(O)C3O)C2O)C1O", "note": "(stereo not given)", "activity change, negative = cytotoxicity": "8.44% [at 6.55 µM]"}]}]}
